Measured values taken from ChEMBL document CHEMBL3988442, “University of Dundee, Small-Polar-MMV Screening Library” (2021).
About 13,000 (27%) of roughly 48,000 compounds showed an effect of 50% or more. This is one part of the list.

system: Wolbachia pipientis; test: Anti-Wolbachia Cell-Based Screen; assay type: functional; design: scale not given: in the data most compounds retested in dose-response had high values; details: 5 µM

Row | Structure (SMILES) | Percent Effect
1 | CN(C)C1CCCN(C(=O)NCCNC(=O)C2CCCCC2)C1 (configuration not stated) | 2.915%
2 | C1CN(CC2CCOCC2)Cc2c(CN3CCOCC3)nnn2C1 | 2.088%
3 | CC1CN(S(=O)(=O)c2ccc(F)cc2)c2cccnc2O1 (configuration not stated) | -6.329%
4 | Cc1noc([C@@H]2C[C@@H]3CCN(CC4CC4)C[C@H]3O2)n1.O=C(O)C(F)(F)F | -0.5641%
5 | O=C(Cc1ccccn1)N1CCC2(CCCN(CC3CCOCC3)C2)C1 (configuration not stated) | -4.093%
6 | COc1ccc2c(c1)C1(CCN(Cc3nccs3)CC1)N(C)CC2.O=C(O)C(F)(F)F.O=C(O)C(F)(F)F | 6.008%
7 | CC(C)n1ccnc1CN1CCOC(CCc2ccccc2)C1 (configuration not stated) | -13.14%
8 | CCS(=O)(=O)N1CCN(C(C)c2ccccc2OC)CC1 (configuration not stated) | 10.43%
9 | O=C(CSC1=NS(=O)(=O)c2cc(F)ccc2N1)Nc1cccc(Cl)c1 | 1.822%
10 | Cc1csc(C2CCCN(C(=O)c3cnc[nH]3)C2)n1 (configuration not stated) | -6.546%
11 | CCC(CO)N(Cc1ccco1)C(=O)c1sccc1NC(C)=O (configuration not stated) | 21.44%
12 | CCC(NC(=O)C1CCN(S(C)(=O)=O)CC1)c1ccc(OC)c(C)c1 (configuration not stated) | -3.123%
13 | Oc1cc(-c2nccs2)nc(C2CCN(Cc3cccs3)CC2)n1 | 87.73%
14 | O=C(CN1CCCC(c2ncc[nH]2)C1)NCCCN1CCCCCC1=O (configuration not stated) | 11.49%
15 | CS(=O)(=O)Nc1ccc(CNC(=O)CN2CCc3ccccc32)cc1 | 8.101%
16 | CCc1csc(C2CCCN(C(=O)c3cnc[nH]3)C2)n1 (configuration not stated) | 106.6%
17 | CC(C)c1nc(CN2CCCC(O)C2)cs1 (configuration not stated) | 12.3%
18 | CCc1c(C)nn(CCN2CC3(CCOC3)CCC2=O)c1C (configuration not stated) | -12.78%
19 | CCCNC(=O)CCNC(=O)c1ccccc1N1CCOCC1 | 6.654%
20 | Cc1ncccc1Oc1nccnc1C1CCN(C(C)C)CC1 | -4.012%
21 | Cc1cnc(C(=O)N(CCN(C)C)Cc2ccc(Cl)cc2)cn1 | 18.7%
22 | CCn1cnnc1CNC(=O)N1CCCN(C(C)=O)CC1 | -5.792%

Row | Structure (SMILES) | Percent Effect
23 | c1csc(-c2noc(CN3CCc4c(ncn4C4CC4)C3)n2)c1 | -1.185%
24 | CN(C)C(=O)CN1CCc2ncnc(C3CC3)c2CC1 | 106.4%
25 | CCNC(=O)[C@@H]1CCCN1C1(C(=O)NC)CCC1.Cl | 0.1969%
26 | CCn1cc(NC(=O)NCc2ccc3c(c2)OCO3)cn1 | 135.2%
27 | Cn1cnc2c1CCN(C(C(=O)N1CCCCC1)c1ccccc1)C2 (configuration not stated) | 18.33%
28 | Cc1oc(-c2ccsc2)nc1CC(=O)NCCS(C)(=O)=O | -2.536%
29 | CCOc1ccc2[nH]c(=O)c(CN(C)CCc3cn[nH]c3)cc2c1 | -1.744%
30 | O=C(CCNC(=O)c1ccoc1)Nc1ccc(F)cc1F | -4.684%
31 | Cc1nc(CN2CCOC(c3ccc(Cl)cc3)C2)oc1C (configuration not stated) | -15.43%
32 | CN(Cc1cnccn1)C(=O)c1ccc(CSc2nnc[nH]2)o1 | -27.79%
33 | Cc1ccc(CN2CC[C@H]3CO[C@H](CN(C)C)[C@H]3C2)o1 | -4.083%
34 | Cc1ccc2c(c1)C(NCc1ccccn1)CC2 (configuration not stated) | 6.59%
35 | CCN(CC)C1(Cc2cc(CC(C)C)on2)COC1 | -8.16%
36 | CN1CC(c2ccccc2)CC12CCN(C(=O)c1ccncc1)CC2 (configuration not stated) | -13.44%
37 | CN(C)C(=O)CO[C@H]1CN(Cc2ccoc2)[C@@H]2COC[C@H]12.O=C(O)C(F)(F)F | 107.9%
38 | Cc1cccc(NC(=O)N2CCC3(CC(=O)N(c4ccsc4)C3)C2)c1 (configuration not stated) | 111.9%
39 | COc1cc(N2CC[C@@H]3O[C@@H](C(=O)NC(C)C)C[C@@H]32)ncn1 | 103.8%
40 | CCn1nnc2c1C(COC)CN(C(=O)COc1ccccc1)C2 (configuration not stated) | -1.685%
41 | COC(=O)C(O)C1CCN(Cc2cccc(-n3cccn3)c2)CC1 (configuration not stated) | 8.265%
42 | CCSCCC(C)N(C)C(=O)c1cc(C)on1 (configuration not stated) | -12.53%
43 | CSCCN1CCC(NC(=O)OC(C)(C)C)CC1 | -0.645%
44 | COc1ccccc1CN1CCCCC1c1n[nH]cc1-c1cc(C)no1.Cl (configuration not stated) | 107.2%

Row | Structure (SMILES) | Percent Effect
45 | Cc1ccc(C(=O)N2CCc3ccc(=O)n(CCN(C)C)c3CC2)o1.O=C(O)C(F)(F)F | 107.1%
46 | Cc1ccc(CN2C(=O)CC[C@]23CC[C@@H](NCC2CCOC2)CC3)cc1.O=C(O)C(F)(F)F (some centres not stated) | -23.04%
47 | COCCNC(=O)[C@]12COC[C@H]1CN(c1cc(OC)ncn1)C2 | -2.209%
48 | Cc1c(NCc2ccc(C#N)cc2)cccc1S(=O)(=O)NC1CC1 | -7.698%
49 | COCC1CCN(CCCc2cccc(OC)c2)CC1 | -10.46%
50 | O=C1CN(Cc2nnc(-c3ccc(Cl)cc3)o2)CCN1 | -10.36%
51 | O=C1CC2(CCCCC2)C(=O)N1CC(O)COCc1ccccc1F (configuration not stated) | -27.41%
52 | CCNC(=O)[C@@H]1C[C@@H](N)CN1Cc1ccc(-c2ccccc2C#N)o1 | -0.5053%
53 | Cn1ccc(CN2CCC(NC(=O)NC3CCCCC3)CC2)cc1=O | -14.97%
54 | NC(=O)CSCCC(=O)N1CCCC1c1ccsc1 (configuration not stated) | -6.046%
55 | Cc1c(C(=O)N[C@H]2CN(CCS(C)(=O)=O)C[C@@H]2C2CC2)cnn1C | 4.067%
56 | N#Cc1ccc(CS(=O)(=O)NC(=O)c2ccc3c(c2)COC3)cc1 | -4.05%
57 | CC(C)OCCS(=O)(=O)c1ccccc1C#N | -1.71%
58 | CC1N(c2cnn(C)c2)C(=O)COC12CCN(Cc1ccoc1)CC2 (configuration not stated) | 110.5%
59 | O=C1CCC2(CCN(S(=O)(=O)c3ccccc3)CC2)N1CC1CC1 | -5.701%
60 | CC(C)c1nc(/C=C/c2ccc(O)c(Cl)c2)ncc1C(=O)O | 6.301%
61 | Cc1ccc(-c2nc(CC(=O)NCC3CCOC3)cs2)o1 (configuration not stated) | 7.713%
62 | CNS(=O)(=O)c1ccc(CCC(=O)NCc2cccc(OC)c2)cc1 | 110.9%
63 | Cc1cc(CN(C)C(=O)NCC2CCS(=O)(=O)C2)no1 (configuration not stated) | -10.09%
64 | CC(C)c1nn(C)c(Cl)c1CNCC(=O)N1CCN(C)CC1.Cl | 99.42%
65 | Cn1ccnc1C1CCN(C(=O)COCC(F)(F)C(F)F)CC1 | -2.138%
66 | Cn1nc(CN2CCCC2)c2c1CN(c1cnccn1)CC2.O=C(O)C(F)(F)F.O=C(O)C(F)(F)F | 110%

Row | Structure (SMILES) | Percent Effect
67 | O=C(COc1ccccc1)N1CCC[C@]2(C[C@H](OCC3CC3)CO2)C1 | 5.425%
68 | Cn1cnc2c1CCN(Cc1ccc(C(=O)N3CCCC3)cc1)C2 | 0.7019%
69 | Cc1cc(CN(CCCO)c2ccccc2)on1 | -3.081%
70 | O=C1CC(c2cccs2)Cc2[nH]c(=O)ccc21 (configuration not stated) | 3.972%
71 | CCOc1c(Cl)cccc1NS(=O)(=O)c1cc(C)c(C(=O)O)s1 | -12.6%
72 | Cn1ccc2cc(C(=O)N3CCOCC3)ccc21 | -3.73%
73 | Cc1ccc(NC(=O)N2CCC3(CCC(C(=O)N(C)C)O3)CC2)cc1 (configuration not stated) | 103.6%
74 | c1cc(CNc2ncc(-c3cnccn3)c([C@@H]3CCCO3)n2)ccn1 | 102%
75 | CC(NC(=O)NCc1cccc(CN2CCCC2)c1)c1nccs1 (configuration not stated) | -2.261%
76 | CN(C)CCO[C@H]1CN(Cc2ccc3c(c2)OCO3)[C@@H]2COC[C@H]12.O=C(O)C(F)(F)F.O=C(O)C(F)(F)F | -6.328%
77 | O=S(=O)(N1CCCC1)N1CC(c2ccnc(Nc3ccccn3)n2)C1 | 105.1%
78 | CS(=O)(=O)N1C[C@@H]2CC[C@H](C1)N(C(=O)CCc1ccsc1)C2 | 10.69%
79 | CCN1CC(Oc2ccc(Cl)cc2)=NC(SCC(=O)c2ccccc2)=N1 | 3.791%
80 | O=C(NC1CCN(c2ccc(-c3ccccc3F)nn2)C1)C1CCC1 (configuration not stated) | -17.95%
81 | Cc1noc(C)c1CN(C)C(=O)NC1CCN(c2ncccn2)CC1 | -8.201%
82 | c1ccc(Cc2nnc(CN3CCCCC3Cn3cncn3)o2)cc1 (configuration not stated) | 108.9%
83 | Cn1ncc2c(=O)[nH]c(CN3CCCC3Cc3ccc(F)cc3)nc21 (configuration not stated) | 116%
84 | CN(C)S(=O)(=O)N1C[C@H]2CCC[C@@]2(COCC2CCOCC2)C1 | -9.423%
85 | Cc1ccc2c(n1)N(CC1CC1)CCN(Cc1cnn(C)c1)C2 | 122.1%
86 | O=C(O)[C@@H]1CN(Cc2ccc3nsnc3c2)C[C@H]1c1cccnc1 | -24.04%
87 | Cc1cnc(-c2nc(C3CCCN(Cc4ccccc4C)C3)no2)cn1.Cl (configuration not stated) | 93.62%
88 | CCC(=O)Nc1cc(Br)cn(C)c1=O | 3.06%

Row | Structure (SMILES) | Percent Effect
89 | Cc1ccc(N2CCCC3(CCN(C(=O)c4sccc4C)C3)C2)nn1 (configuration not stated) | -21.87%
90 | CCc1ncc(C(=O)N(CCOC)Cc2ccccc2F)cn1 | -19.66%
91 | Cn1ncc(C(=O)OCC2CC(=O)N(c3ccccc3)C2)c1C(F)F (configuration not stated) | -5.382%
92 | CC(C)c1nc(C2CCCN(C(=O)CCCn3ccnc3)C2)no1 (configuration not stated) | 94.72%
93 | CCCc1nnc2sc(-c3cc(C(C)C)n[nH]3)nn12 | 120.9%
94 | COc1ccccc1OCCN1CCCC(c2noc(C3CC3)n2)C1 (configuration not stated) | -3.612%
95 | Cc1nccn1CCCn1cncc1-c1ccc2c(c1)CCCN2C.Cl | 98.66%
96 | CN(CC1CCCC1)C(=O)c1cn(C)nc1-c1cccnc1 | -17.59%
97 | CN(C)c1nccc(NCc2cc(-c3cccs3)n[nH]2)n1 | 108.4%
98 | CC(C)c1nc(-c2cc(C(=O)N3CCN(C)CC3)c3ccccn23)cs1.O=C(O)C(F)(F)F | -39.55%
99 | COCCN1C[C@H]2CC[C@@H]1CN(Cc1nc3ccccc3n1C)C2 | 17.95%
100 | O=C1CCSCC(C(=O)N2CCOCC2)N1 (configuration not stated) | -11.6%
101 | COc1cc(N2CC[C@@H]3O[C@@H](C(=O)NCCN(C)C)C[C@@H]32)ncn1 | 104.9%
102 | CC(C)C(=O)N1CCC12CCCN(C(=O)c1ccnnc1)C2 (configuration not stated) | -3.572%
103 | NC(=O)c1c(NC(=O)C2CCCO2)sc2c1CCc1ccccc1-2 (configuration not stated) | 117%
104 | CCn1cnnc1CNC(=O)N(C)Cc1ccc(F)c(F)c1 | -10.5%
105 | CSc1ncc(Cl)c(C(=O)NC(Cc2ccccc2)C(=O)O)n1 (configuration not stated) | 98.91%
106 | Cc1ccc(CN2CCN(c3ncnc4[nH]cnc34)CC2CCO)cc1 (configuration not stated) | -6.275%
107 | Cc1cc(C)n(CCNCc2cc(-c3ccc(Cl)cc3)c[nH]c2=O)n1 | 101%
